# Measurements from PubChem BioAssay (NCATS).
# Inconclusive results are not listed. Entries that show only a call come without a potency. Calls of active or inactive are those of the source. Calls come from the whole dose curve.
# Test: S16 Schwann cell PMP22 intronic element beta-lactamase assay (AID 624044); note: nearly all actives have a fitted effect of over 15% in size
# Conditions: S16 rat Schwann cells, PMP22 element beta-lactamase FRET, 24 h; series mostly up to 38.3 µM
# How it was run: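 Rat S16 Schwann cells with beta-Lac driven by a PMP22 intronic element, compound-treated 24 h at 37 °C. LiveBLAzer FRET B/G read: 460 nm normalized to potassium clavulanate vs DMSO; 535 nm FRET as viability; concentration-effect curves classified.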
# Potency is the fitted concentration of half-maximal effect.
row,SMILES,Potency
1,CCC1(CC)C(=O)NC(=O)N(C)C1=O,inactive
2,O=C(CS(=O)C(c1ccccc1)c1ccccc1)NO (configuration not stated),inactive
3,Clc1ccc(C2(Cn3cncn3)OCCO2)c(Cl)c1,inactive
4,O=C1CN(O)C(c2ccccc2)=c2cc(Cl)ccc2=N1,inactive
5,CCCC(=O)OC(C(Cl)(Cl)Cl)P(=O)(OC)OC (configuration not stated),inactive
6,O=C(CCl)c1ccc(Oc2ccc(C(=O)CCl)cc2)cc1,inactive
7,CC(=O)OC1CN2CCC1CC2 (configuration not stated),inactive
8,CNC1(c2ccccc2Cl)CCCCC1=O (configuration not stated),inactive
9,c1ccc(C2(N3CCCC3)CCCCC2)cc1,inactive
10,O=P(O)(O)C(Cl)(Cl)P(=O)(O)O,inactive
11,CC1CCC(C(C)C)C(OC(=O)c2ccccc2N)C1 (configuration not stated),inactive
12,CCC(N)Cc1c[nH]c2ccccc12 (configuration not stated),inactive
13,Cn1sc(Cl)cc1=O,inactive
14,CC[N+](C)(CC)CCOC(=O)C(O)(c1ccccc1)c1ccccc1,inactive
15,Clc1ccc(Cl)cc1,inactive
16,CNC(=O)Oc1ccccc1C(=O)Nc1ccccc1,inactive
17,c1ccc2sc(SNC3CCCCC3)nc2c1,inactive
18,CCCCCCCCCC(=O)O[C@H]1CC[C@H]2[C@@H]3CCC4=CC(=O)CC[C@]4(C)[C@H]3CC[C@]12C,inactive
19,Oc1cccc[c]1[Hg][Cl],4.46 µM (active)
20,O=C(NC(=O)c1c(F)cccc1F)Nc1ccc(Cl)c(Oc2ncc(C(F)(F)F)cc2Cl)c1,inactive
21,COc1ccc2c3c1O[C@H]1C(=O)CC[C@H]4[C@@H](C2)N(C)CC[C@]314,inactive
22,O=C1CN=C(c2ccccc2)c2cc(Cl)ccc2N1CC1CC1,inactive
